APOBEC3G inh: APOBEC3G DNA deaminase inhibitors, primary screen, biochemical, fluorescence, single-stranded DNA substrate, uHTS; DNA dC->dU-editing enzyme APOBEC-3G (Homo sapiens), Q9HC16; recombinant A3G, ssDNA deamination FAM/TAMRA fluorescence; inhibition, % at 20 µM; 330,000 compounds, 0.28% hits; AID 493012, 2011;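 active = inhibition of at least 40% at 20 µM, with no more than 30% in the related APOBEC3A deaminase screen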;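 note: plate controls were DMSO wells with A3G for no effect and wells lacking A3G enzyme for full effect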
PHOSPHO1 block: PubChem AID 1565 | Phosphoethanolamine/phosphocholine phosphatase (Homo sapiens), Q8TCT1 | recombinant PHOSPHO1, absorbance phosphatase assay | inhibition, % at 13.3 µM | 290,000 compounds, 1.1% hits; in the data active = inhibition above about 60%
Target sequence (Q8TCT1 whole entry, looked up): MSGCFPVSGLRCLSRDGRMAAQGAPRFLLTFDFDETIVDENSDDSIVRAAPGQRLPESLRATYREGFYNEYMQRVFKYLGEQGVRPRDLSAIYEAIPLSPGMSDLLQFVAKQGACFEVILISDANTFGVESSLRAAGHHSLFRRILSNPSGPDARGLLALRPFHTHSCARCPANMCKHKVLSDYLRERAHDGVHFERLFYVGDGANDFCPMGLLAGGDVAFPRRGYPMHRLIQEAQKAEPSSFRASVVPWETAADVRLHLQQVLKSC
esBAF inh: Bmi1 luciferase reporter increase in mESCs, primary screen, esBAF inhibitor project, mouse ES cells, Bmi1 luciferase knock-in, single point. 24 h; 100% = twice the neutral-well signal. reporter increase, % at 12.5 µM. 350,000 compounds, 2% hits. AID 602393, 2012; in the data active = activation above about 40%;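 note: 0% = median of the plate's neutral control wells and 100% = double that signal; a rise in the Bmi1 reporter signal indicates esBAF inhibition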
Wnt act: Wnt/beta-catenin pathway activators, primary screen, cell-based, plate reader, single point. 300,000 compounds, 1.2% hits. activation, % at 9.35 µM. Wnt/beta-catenin reporter cell assay, activator; in the data active = activation above about 30%, passing the limit was not always enough;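 note: 0% = neutral control wells and 100% = positive control wells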
APOBEC3A inh: APOBEC3A ssDNA deaminase inhibitors, primary screen, selectivity assay for APOBEC3G inhibitor project, biochemical, FAM/TAMRA oligo cleavage fluorescence. inhibition, % at 20 µM. recombinant A3A, FAM/TAMRA ssDNA deamination fluorescence. DNA dC->dU-editing enzyme APOBEC-3A (Homo sapiens), P31941. 330,000 compounds, 0.41% hits;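 active = at least 40% inhibition at 20 µM here, with at most 30% in a related deaminase screen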;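 note: plate controls were A3A with DMSO for no effect and wells lacking A3A enzyme for full effect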
Target sequence (P31941 whole entry, looked up): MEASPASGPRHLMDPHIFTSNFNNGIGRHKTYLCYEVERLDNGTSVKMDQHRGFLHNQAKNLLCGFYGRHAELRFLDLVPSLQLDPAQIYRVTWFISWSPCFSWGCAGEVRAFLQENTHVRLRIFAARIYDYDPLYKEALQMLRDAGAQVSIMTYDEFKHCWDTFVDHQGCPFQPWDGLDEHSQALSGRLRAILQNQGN
MITF TRPM1 HTS: activators of MITF-driven TRPM1 promoter reporter, primary screen, cell-based, SK-MEL-5, luciferase, single point; SK-MEL-5 TRPM1-promoter luciferase, 24 h; % of positive control, neutral wells = 0; 300,000 compounds, 0.75% hits; activation, % at 12.5 µM;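 active = mean activation of at least 80% with every replicate also reaching 80%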;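 note: 0% = neutral control wells and 100% = parthenolide positive control wells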
The depositor's hits bear a star. This is a sample that favours compounds with a hit; in the whole collection about 3.6% have one here.

Screening COc1ccc(-c2oc3cc(OC(C)=O)cc(OC(C)=O)c3c(=O)c2OC)cc1 returned esBAF inh 23, Wnt act 1 and MITF TRPM1 HTS 11.
O=C(NCCSCc1ccco1)Nc1ccc(Cl)cc1 was read as APOBEC3G inh -8, PHOSPHO1 block -36, esBAF inh 63*, Wnt act 2 and APOBEC3A inh -4.
CC(=O)c1cc(F)ccc1OCC(=O)Nc1ccc2c(c1)OCO2 was read as APOBEC3G inh -6, esBAF inh 7, Wnt act 53*, APOBEC3A inh 0 and MITF TRPM1 HTS inconclusive.
Screening CC1C(=O)Nc2ccccc2N1C(=O)C1CC1 (stereo not given) returned APOBEC3G inh -6, PHOSPHO1 block 5, esBAF inh -8, APOBEC3A inh -1 and MITF TRPM1 HTS 9.
C[C@H]1CN([C@@H](C)CO)C(=O)c2cc(C3=CCCCC3)cnc2O[C@H]1CN(C)Cc1ccccc1C(=O)O was read as esBAF inh -12.
`COc1ccc2cc(CCC(C)=O)ccc2c1` gave APOBEC3G inh -3, PHOSPHO1 block 44, esBAF inh 58*, Wnt act 2, APOBEC3A inh 2 and MITF TRPM1 HTS 108*.
Screening COCc1nc(-c2ccc(-c3ccc(C)cc3)nc2OC)no1 returned APOBEC3G inh -2, PHOSPHO1 block -9, esBAF inh 43*, Wnt act 39* and APOBEC3A inh 1.
For COc1ccc(NC(=O)CN(C)S(=O)(=O)c2ccc(Br)s2)cc1 the results were APOBEC3G inh -5, PHOSPHO1 block -14, esBAF inh 6, Wnt act -1, APOBEC3A inh -1 and MITF TRPM1 HTS -5.
For Cc1noc(C)c1NC(=O)Nc1ccc2c(c1)C(=O)N([C@H](C)CO)C[C@H](C)[C@H](CN(C)CC1CC1)OCCCC[C@@H](C)O2 the results were esBAF inh 4.
For Cc1nc(N=Nc2ccc(O)cc2)n[nH]1 the results were APOBEC3G inh 3, PHOSPHO1 block -5, esBAF inh 4, Wnt act 44*, APOBEC3A inh 6 and MITF TRPM1 HTS 38.
For Fc1ccccc1CSc1nnc(-c2cccnc2)o1 the results were APOBEC3G inh -4, PHOSPHO1 block 52, Wnt act 40*, APOBEC3A inh 2 and MITF TRPM1 HTS 37.
`COc1ccc(OC)c2sc(N3CCc4ccccc4C3)nc12` gave APOBEC3G inh -1, PHOSPHO1 block 20, Wnt act 7, APOBEC3A inh 3 and MITF TRPM1 HTS 33.
CCOC(=O)c1c(-c2ccc(C)o2)csc1N was read as APOBEC3G inh 0, PHOSPHO1 block 69*, esBAF inh -4, APOBEC3A inh 2 and MITF TRPM1 HTS -3.
Screening COc1ccc(CNC(=O)C2CC(c3cccc([N+](=O)[O-])c3)=NO2)cc1 (stereo not given) returned APOBEC3G inh 4, PHOSPHO1 block 30, esBAF inh 54*, Wnt act 16, APOBEC3A inh 0 and MITF TRPM1 HTS 49.
For O=C1c2ccccc2C(=O)C12OC2c1cccc2ccccc12 (stereo not given) the results were APOBEC3G inh 5, PHOSPHO1 block 66*, esBAF inh -1, Wnt act -2, APOBEC3A inh 0 and MITF TRPM1 HTS -17.
For Fc1ccc(COc2ccccc2C(=S)N2CCCC2)cc1 the results were APOBEC3G inh 23, PHOSPHO1 block 9, APOBEC3A inh 3 and MITF TRPM1 HTS 0.
`O=C(C[C@@H]1CC[C@@H](NC(=O)c2cccnc2)[C@@H](CO)O1)NCc1ccc(Cl)c(Cl)c1` gave esBAF inh 4.
Screening FC(F)Oc1ccc(NC(=S)NC2CCCCCCC2)cc1 returned APOBEC3G inh -2, PHOSPHO1 block 39, esBAF inh 47*, Wnt act -3, APOBEC3A inh 1 and MITF TRPM1 HTS 37.
Screening CC(C(=O)N1CCOCC1)N1C(=O)c2cccc3cccc(c23)C1=O (stereo not given) returned APOBEC3G inh 4, PHOSPHO1 block 44, Wnt act 33*, APOBEC3A inh 0 and MITF TRPM1 HTS -10.
COCC(=O)N(C)C[C@H]1Oc2ncc(C#CCC3CCCC3)cc2C(=O)N([C@@H](C)CO)C[C@H]1C was read as esBAF inh 5.
For CCc1ccc(C(=O)CSc2ncn[nH]2)cc1 the results were APOBEC3G inh -2, PHOSPHO1 block 88*, esBAF inh 19, APOBEC3A inh 0 and MITF TRPM1 HTS 54.
Screening COc1ccc(C2=NN(C(C#N)c3ccc(OC)c(OC)c3)C(c3ccccc3)C2)cc1 (stereo not given) returned APOBEC3G inh -2, PHOSPHO1 block 9, esBAF inh 51*, Wnt act 61*, APOBEC3A inh -5 and MITF TRPM1 HTS 62.
Screening O=C(Nc1ccc(Cl)cc1C(F)(F)F)c1ccc(Cl)cc1 returned APOBEC3G inh -6, PHOSPHO1 block 5, esBAF inh 49*, Wnt act inconclusive, APOBEC3A inh 1 and MITF TRPM1 HTS 62.
Screening COCCn1c(C)cc(C(=O)CSc2ccc3ccccc3n2)c1C returned APOBEC3G inh 22, PHOSPHO1 block 69*, esBAF inh 8, APOBEC3A inh -1 and MITF TRPM1 HTS 87*.
Clc1ccc(-c2nnc(C3CCCCC3)o2)cc1 was read as APOBEC3G inh -7, PHOSPHO1 block 8, esBAF inh 37, Wnt act 27, APOBEC3A inh -6 and MITF TRPM1 HTS 38.
For COc1ccc(S(=O)(=O)Nc2ccc3c(c2)C(=O)N([C@@H](C)CO)C[C@H](C)[C@H](CN(C)S(=O)(=O)c2ccccc2)O3)cc1 the results were esBAF inh -8.
O=C(Cn1ccc([N+](=O)[O-])n1)N1CCCCCC1 was read as APOBEC3G inh 0, PHOSPHO1 block 18, esBAF inh -13, Wnt act 3, APOBEC3A inh 0 and MITF TRPM1 HTS 9.
`CO[C@H]1CN(C)C(=O)c2cc(NC(=O)c3cc(C)on3)ccc2OC[C@@H](C)N(C)C[C@H]1C` gave esBAF inh 3.
Screening CCOc1ccc(Nc2oc(-c3ccc(Cl)cc3)nc2C#N)cc1 returned APOBEC3G inh 2, PHOSPHO1 block 29, esBAF inh 67*, Wnt act inconclusive and APOBEC3A inh 1.
Fc1ccc(Nc2ccc(-c3ccc(F)cc3)nn2)cc1 was read as APOBEC3G inh -9, PHOSPHO1 block 39, Wnt act 2, APOBEC3A inh -1 and MITF TRPM1 HTS 54.
